Consider 27 compounds from PubChem BioAssay (NCATS).

Molecules are shown by their SMILES. Results filed as inconclusive are left out. Activity calls are given as the source filed them. Unless noted, calls come from the whole dose curve; as a rule, active = well fitted curve in the direction sought with a large enough effect; inconclusive = small, poorly fitted or top-dose-only effect, or another doubt; inactive = no such curve, though single readings can be large; an effect the other way counts as inactive or inconclusive.

Assay [1] is described as follows: Inducers of the Endoplasmic Reticulum Stress Response (ERSR) in human glioma: Validation (AID 504836). Note: 0% is about no effect. A digest of the protocol: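 Stably transfected U87-MG glioma cells carrying a GRP78-based luciferase sensor; 16 h compound incubation. Luminescence end-point read 10 min after Bright-Glo addition at room temperature.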
Assay [2] concerns the target Cytochrome P450 3A4 (Homo sapiens) (UniProt P08684). As to the kind of experiment: qHTS Assay for Inhibitors and Substrates of Cytochrome P450 3A4 (AID 884). Note: nearly all actives have a fitted effect of over 50% in size. Note: potency is the fitted concentration of half-maximal effect. A digest of the protocol: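 20 nM human CYP3A4 with 25 uM Luciferin-PPXE (at KM) in 200 mM KPO4, preincubated 10 min with compound; NADPH regeneration started a 60 min RT reaction. Luciferin detected by luminescence, normalized to 57 uM ketoconazole as full inhibition.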
Background: In qHTS, concentration-response curves come from the screen itself.

The nature of assay [3]: Confirmation and Secondary Assay for Modulators of Hemoglobin Beta Chain Splicing at IVS2 654 locus (AID 910).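 Note: HeLa cells stably carrying EGFP split by mutant beta-globin IVS2-654 intron; % of control where 0% means no effect.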 In a few lines:
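HeLa cells stably expressing EGFP interrupted by β-globin IVS2-654 intron, seeded overnight in Opti-MEM/2% FCS, then treated 2 days at 37 °C. Restored splicing read as total peak GFP intensity per well by laser scanning cytometry (488 nm excitation, 500–520 nm emission); 500 nM antisense PNA as control.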

The nature of assay [4]: Confirmation and Secondary Assay for Modulators of Hemoglobin Beta Chain Splicing at IVS2 705 locus (AID 930).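 Note: HeLa cells stably expressing the EGFP-705 splicing reporter; GFP fluorescence per well restored by corrected splicing of the IVS2-705 intron in EGFP; series mostly up to about 46 µM; % of control where 0% means no effect.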 In a few lines: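 Splice-correction reporter: EGFP cDNA split by beta-globin intron 2 bearing the 705 mutation, stably in HeLa. Compound incubation 2 days, 37C; fluorescent objects 5-250 µm summed per well.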
For assay [5], the target named is Vitamin D3 receptor (Homo sapiens) (UniProt P11473). Kind of assay: qHTS assay for small molecule agonists of vitamin D receptor signaling (AID 588543; calls by dose curve;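 note: 0% = DMSO basal and 100% = reference agonist control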). A digest of the protocol: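 Measured: β-lactamase reporter activity (CCF4, 405 nm excitation, 460/530 nm emission) in HEK293T VDR-UAS-bla cells after 16 h compound exposure at 37 °C. Normalization against 50 nM 1α,25-dihydroxyvitamin D3 and DMSO; Hill-fit EC50.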
Sequence of Vitamin D3 receptor (Homo sapiens) (P11473 whole entry, looked up): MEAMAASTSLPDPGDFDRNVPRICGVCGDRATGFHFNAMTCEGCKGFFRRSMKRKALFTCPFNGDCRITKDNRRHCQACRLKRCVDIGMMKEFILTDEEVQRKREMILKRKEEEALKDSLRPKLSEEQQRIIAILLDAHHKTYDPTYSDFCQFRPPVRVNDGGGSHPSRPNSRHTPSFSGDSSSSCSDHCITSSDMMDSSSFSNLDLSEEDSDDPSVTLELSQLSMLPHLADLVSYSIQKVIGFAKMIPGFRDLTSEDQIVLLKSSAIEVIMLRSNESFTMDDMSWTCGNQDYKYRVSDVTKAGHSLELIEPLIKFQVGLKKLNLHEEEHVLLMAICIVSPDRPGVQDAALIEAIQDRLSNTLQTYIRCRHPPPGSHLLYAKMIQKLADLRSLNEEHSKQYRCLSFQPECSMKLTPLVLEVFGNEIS

Assay [6] deals with Cytochrome P450 3A4 (Homo sapiens) (UniProt P08684). Kind of assay: qHTS Assay for Activators of Cytochrome P450 3A4 (AID 885). Note: nearly all actives have a fitted effect of over 65% in size. In a few lines: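 20nM CYP3A4 + 25uM Luciferin-PPXE (=KM), 200mM KPO4; cpd 10 min RT; NADPH regen, 60 min RT; stop w/ detection buffer, 20 min; luminescence. Normalized to 57 uM ketoconazole.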
Sequence of Cytochrome P450 3A4 (Homo sapiens) (P08684 whole entry, looked up): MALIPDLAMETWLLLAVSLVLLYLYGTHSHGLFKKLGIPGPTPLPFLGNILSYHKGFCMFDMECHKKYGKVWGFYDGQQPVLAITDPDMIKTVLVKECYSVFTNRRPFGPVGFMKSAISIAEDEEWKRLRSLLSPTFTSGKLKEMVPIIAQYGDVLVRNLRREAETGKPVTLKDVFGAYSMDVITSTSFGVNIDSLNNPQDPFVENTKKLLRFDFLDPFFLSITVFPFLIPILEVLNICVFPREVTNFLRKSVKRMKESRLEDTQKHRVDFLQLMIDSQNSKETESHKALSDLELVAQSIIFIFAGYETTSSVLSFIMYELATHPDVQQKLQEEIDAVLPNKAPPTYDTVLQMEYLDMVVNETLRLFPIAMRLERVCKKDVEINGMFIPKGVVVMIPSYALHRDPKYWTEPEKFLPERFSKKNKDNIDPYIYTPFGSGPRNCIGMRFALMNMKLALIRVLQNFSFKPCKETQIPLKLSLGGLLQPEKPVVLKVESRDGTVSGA
The target in assay [7] is Alpha-galactosidase (Coffea arabica) (UniProt Q42656). Kind of assay: Counterscreen for Glucocerebrosidase Inhibitors: qHTS Assay for Coffee Bean alpha-Galactosidase at pH 4.5 (AID 957).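 Note: series mostly up to about 77 µM; plate controls were enzyme alone for no effect and no enzyme for full effect.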 In a few lines: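 Coffee bean enzyme (2 nM) with 80 uM 4-methylumbelliferyl alpha-D-galactopyranoside in 50 mM citric acid, 0.005% Tween-20, pH 4.5, 20 min at room temperature; compounds 0.7 nM–77 uM. Stopped at pH 10, fluorescence 365/440 nm; AC50 from Hill fits.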
Sequence of Alpha-galactosidase (Coffea arabica) (Q42656 whole entry, looked up): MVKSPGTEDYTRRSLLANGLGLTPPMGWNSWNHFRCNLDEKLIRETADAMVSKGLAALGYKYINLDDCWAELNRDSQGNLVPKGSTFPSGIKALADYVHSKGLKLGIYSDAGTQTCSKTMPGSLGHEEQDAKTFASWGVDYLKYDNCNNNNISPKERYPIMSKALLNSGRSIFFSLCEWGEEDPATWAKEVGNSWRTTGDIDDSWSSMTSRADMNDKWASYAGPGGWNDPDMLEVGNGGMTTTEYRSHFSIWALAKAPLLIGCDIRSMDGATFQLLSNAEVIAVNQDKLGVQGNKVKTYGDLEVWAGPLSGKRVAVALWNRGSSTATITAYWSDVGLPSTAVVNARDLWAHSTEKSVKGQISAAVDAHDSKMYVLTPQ

Assay [8] has the same target. As to the kind of experiment: Counterscreen for Glucocerebrosidase Inhibitors: qHTS Assay for Coffee Bean alpha-Galactosidase at pH 5.9 (AID 998).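 Note: plate controls were uninhibited enzyme for no effect and no-enzyme basal signal for full effect.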 In a few lines:
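Green coffee bean enzyme (2 nM) with 4-methylumbelliferyl alpha-D-galactopyranoside (80 uM) in 50 mM citric acid, 0.005% Tween-20, pH 5.9, 20 min at room temperature; compounds 0.7 nM–77 uM. Stopped at pH 10, fluorescence Ex365/Em440; Hill-fit AC50.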
In general terms: The purpose of a counterscreen is to sort out artefacts and off-target activity.

Assay [9] concerns the target Peroxisome proliferator-activated receptor delta (Homo sapiens) (UniProt Q03181). As to the kind of experiment: qHTS assay for small molecule agonists of peroxisome proliferator-activated receptor delta signaling (AID 588534; calls by dose curve;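 note: 0% = DMSO basal wells and 100% = positive control agonist at 10 µM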). A digest of the protocol:
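Cells carrying a PPAR-delta beta-lactamase reporter were treated with compounds for 18 h at 37 °C in agonist mode. CCF4 fluorescence was read after 2 h; EC50 and efficacy from Hill fits.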

Assay [10] in a line: qHTS assay for small molecule antagonists of peroxisome proliferator-activated receptor delta signaling (AID 588535; active = well fitted inhibition curve with a large enough effect in the signal ratio, with a control signal flat, not every such curve was filed as active; the % refers to the signal ratio;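 for max response: cells co-treated with a PPAR-delta agonist as stimulator during compound exposure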). Particulars: HEK293T PPARd-UAS-bla, beta-lactamase FRET ratio, 18 h; 460 nm channel. A digest of the protocol:
(§1)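 Antagonist-mode beta-lactamase reporter (GeneBLAzer PPAR-delta-UAS-bla) in HEK293T cells, 2% charcoal/dextran FBS, 4000 cells/well. Compound titrations, 18 h at 37 C; CCF4 ratio read, IC50 and efficacy from Hill fits.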

The target in assay [11] is Peroxisome proliferator-activated receptor delta (Homo sapiens) (UniProt Q03181). The description is as above. In a few lines: as §1
Sequence of Peroxisome proliferator-activated receptor delta (Homo sapiens) (Q03181 whole entry, looked up): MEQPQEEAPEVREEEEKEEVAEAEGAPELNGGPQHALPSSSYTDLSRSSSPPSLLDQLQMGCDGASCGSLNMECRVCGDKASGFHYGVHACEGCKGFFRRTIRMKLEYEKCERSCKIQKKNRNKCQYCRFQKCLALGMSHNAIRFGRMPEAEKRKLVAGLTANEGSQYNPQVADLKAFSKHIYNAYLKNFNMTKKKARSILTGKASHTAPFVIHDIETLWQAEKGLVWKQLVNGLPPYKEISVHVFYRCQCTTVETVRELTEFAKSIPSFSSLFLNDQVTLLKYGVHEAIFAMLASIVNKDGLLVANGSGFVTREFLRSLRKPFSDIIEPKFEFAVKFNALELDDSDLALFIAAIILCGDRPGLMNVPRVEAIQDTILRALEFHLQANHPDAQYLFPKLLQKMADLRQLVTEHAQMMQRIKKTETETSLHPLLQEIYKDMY
The target of assay [12] is Peroxisome proliferator-activated receptor gamma (Homo sapiens) (UniProt P37231). As to the kind of experiment: qHTS assay for small molecule antagonists of peroxisome proliferator-activated receptor gamma signaling (AID 588537; active = well fitted inhibition curve with a large enough effect in the signal ratio, with a control signal flat, not every such curve was filed as active; the % refers to the signal ratio; note: potency is the fitted concentration of half-maximal effect). In a few lines: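 PPARγ-UAS-bla HEK293 cells (3000/well) in 1% charcoal/dextran-stripped FBS are treated with compound, then stimulated with 50 nM rosiglitazone for 16 h at 37 °C. Read-out is CCF4 β-lactamase fluorescence after 2 h at RT. IC50 comes from Hill fits normalised to rosiglitazone and DMSO.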
Sequence of Peroxisome proliferator-activated receptor gamma (Homo sapiens) (P37231 whole entry, looked up): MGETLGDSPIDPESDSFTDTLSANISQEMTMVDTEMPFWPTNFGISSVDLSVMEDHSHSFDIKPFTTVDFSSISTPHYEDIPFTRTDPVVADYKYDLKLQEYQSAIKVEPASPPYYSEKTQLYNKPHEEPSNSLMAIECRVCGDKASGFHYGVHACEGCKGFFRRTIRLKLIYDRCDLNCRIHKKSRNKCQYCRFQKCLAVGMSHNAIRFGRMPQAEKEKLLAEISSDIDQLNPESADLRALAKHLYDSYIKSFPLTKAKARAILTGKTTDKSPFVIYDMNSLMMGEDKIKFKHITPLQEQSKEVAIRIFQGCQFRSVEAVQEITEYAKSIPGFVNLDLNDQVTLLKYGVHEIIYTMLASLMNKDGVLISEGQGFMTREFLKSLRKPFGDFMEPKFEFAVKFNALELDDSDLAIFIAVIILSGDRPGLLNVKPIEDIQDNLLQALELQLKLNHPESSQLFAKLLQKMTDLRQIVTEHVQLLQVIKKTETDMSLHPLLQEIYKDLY

In assay [13] the target is Vitamin D3 receptor (Homo sapiens) (UniProt P11473). As to the kind of experiment: qHTS assay for small molecule antagonists of vitamin D receptor signaling (AID 588541; calls by dose curve;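 note: receptor activated by calcitriol during compound treatment; series mostly up to about 77 µM; % is set by controls: 0 for no effect and ±100 for the full control effect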). In a few lines:
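VDR-UAS-bla HEK293T cells in 2% charcoal-stripped FBS were stimulated with 1-alpha,25-dihydroxyvitamin D3 (3 nM final) plus compound for 16 h at 37 C. The beta-lactamase CCF4 readout was normalized to 50 nM agonist and DMSO, and Hill fits gave IC50.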

A short description of assay [14]: S16 Schwann cell PMP22 intronic element firefly luciferase assay (AID 624032).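 Note: series mostly up to about 58 µM; plate controls were DMSO for no effect and PTC124 positive control mean for full effect; nearly all actives have a fitted effect of over 30% in size.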 In a few lines: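 Rat S16 Schwann cells stably carrying firefly luciferase driven by a PMP22 intronic element, in 10% FBS, treated 24 h at 37 C. ONE-Glo luminescence normalized to PTC124 control and DMSO (0%); curves classed by r2, magnitude and activity.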

Consider `Cc1cc(NC2CCCCC2)nc(-n2nc(C)cc2C)n1`, for which the outcome in assay [1] was inactive.

In the case of `CC1(C)S[C@H]2[C@@H](N)C(=O)N2[C@H]1C(=O)O`, in assay [2], the Potency result was “inactive”.

As for `CC(C)N(C(=O)CCl)c1ccccc1`, the Potency entry in assay [2] and in assay [3] was “inactive” each time. Besides, the result in assay [4] and in assay [5] was inactive.

For `COc1ccc(C2Oc3c(I)c(OC)cc(OC)c3CC2O)cc1OC` (stereo not given), the Potency in assay [2] is 3.16 µM (active). Further, the Potency entry in assay [6] and in assay [3] was “inactive” each time. Further, the compound was called inactive in assay [4].

On to `CCCCCCCC/C=C\CCCCCCCC(=O)NCCc1ccc(O)c(O)c1`, for which the outcome in [7], in [8] and in assay [1] was inactive.

Turning to `O=C(NC(=O)c1c(F)cccc1F)Nc1ccc(Cl)cc1`, the Potency result in assay [2], in assay [3], in assay [11], in assay [12] and in assay [13] was “inactive” throughout. The outcome in assay [4], in [9] and in assay [5] was inactive. Moreover, the max response in [10] is -32.8%.

Consider `CC[C@@H](C)[C@H]1O[C@]2(CC[C@H]1C)C[C@@H]1C[C@@H](CC=C(C)[C@@H](O[C@H]3C[C@H](OC)[C@@H](O[C@H]4C[C@H](OC)[C@@H](O)[C@H](C)O4)[C@H](C)O3)[C@@H](C)C=CC=C3CO[C@@H]4[C@H](O)C(C)=C[C@@H](C(=O)O1)[C@]34O)O2`, for which, in [1], the compound was called inactive.

With `c1cnc2c(c1)ccc1cccnc12`, the result in assay [7], in assay [8], in assay [1] and in assay [9] was inactive.

With `O=C(CCCCCN1CCN(c2ccccc2-c2ccccc2)CC1)NC1CCCc2ccccc21` (stereo not given), the outcome in assay [1] was inactive.

As for `NS(=O)(=O)C#Cc1ccccc1`, in assay [1], the result was inactive.

With `NC(N)=NC(=O)c1nc(Cl)c(N2CCCCCC2)nc1N`, the call in [7], in [8] and in [1] was inactive.

With `O=C1C=C2C(=CCOC2O)O1` (stereo not given), the Potency result in [2] and in [3] was “inactive” in each case. The compound was called inactive in [4], in assay [9] and in [5]. The Potency in assay [12] was 20 µM (active).

In the case of `COc1cc2c(cc1OC)-c1c(OC)c(OC)c(C=O)c3c1[C@H](C2)N(C)CC3`, in [6], the Potency result is “inactive”.

With `O=C1c2ccccc2C(=O)c2c(NCCc3ccc(O)cc3)ccc(NCCc3ccc(O)cc3)c21`, in assay [1], the call was inactive.

For `COc1ccccc1N1CCN(CCCCNS(=O)(=O)c2cccc3c(N(C)C)cccc23)CC1`, the outcome in [7], in [8] and in [1] was inactive.

`Oc1ccc(/C=C/c2ccc(/C=C/c3ccc(O)cc3)c(Br)c2)cc1`: the compound was called inactive in assay [1].

Regarding `CN(C)C1C(=O)C(C(N)=O)=C(O)[C@@]2(O)C(=O)C3=C(O)c4c(O)cccc4[C@@](C)(O)C3CC12` (stereo not given in full), the Potency entry in assay [2] and in [3] was “inactive” each time. Further, the result in assay [4] was inactive.

Consider `CC(=O)OC1CCC2(C)C3=C(CCC2C1(C)C)[C@@]1(C)CCC(C(C)CCC=C(C)C)[C@@]1(C)CC3` (stereo not given in full), for which the Potency result in assay [2] was “inactive”.

Turning to `CNC1=CN(O)C(c2ccccc2)=c2cc(Cl)ccc2=N1`, the Potency entry in assay [14] is “inactive”.

For the compound `CCN(c1nc(N)c(C(=O)N=C(N)N)nc1Cl)C(C)C`, the compound was called inactive in assay [7], in [8] and in assay [1].

As for `CN1[C@H]2CC(OC(=O)[C@H](CO)c3ccccc3)C[C@H]1[C@H]1O[C@H]12` (stereo not given in full), in [9], the outcome was inactive.

For `CC1=CC(=O)c2c(O)cccc2C1=O`, the Potency entry in [2], in assay [6] and in [3] was “inactive” in each case. For the same compound, in assay [4], the compound was called inactive.

For the compound `CSc1ccccc1N1CCN(CCCCCC(=O)NC2CCCc3ccccc32)CC1` (stereo not given), the result in assay [1] was inactive.

As to `COC1=C(OC)C(=O)c2ccccc2C1=O`, the compound was classed as inactive in assay [7], in assay [8] and in assay [1].

As for `CC(C)(C)c1cc(/C=C(\C#N)C(N)=S)cc(C(C)(C)C)c1O`, the compound was called inactive in assay [7], in assay [8] and in assay [1].

Regarding `CCCCN(CC)c1c([N+](=O)[O-])cc(C(F)(F)F)cc1[N+](=O)[O-]`, the Potency entry in assay [6], in [3], in [11], in assay [12] and in [13] was “inactive” throughout. The compound was classed as inactive in assay [4], in [9] and in [5]. In addition, in [10], the max response was 41.5%.

Take `C=C(CC1(CNP(=O)(c2ccccc2)c2ccccc2)CC1)c1ccccc1`: the Potency in assay [2] is 3.98 µM (active). For the same compound, in assay [6], the Potency entry is “inactive”.
